From ChEMBL document CHEMBL4513216, “Probing the Open Global Health Chemical Diversity Library for Multistage-Active Starting Points for Next-Generation Antimalarials” (ACS Infect Dis, 2020) come the findings set out here.

Hit rate of the full screen: of about 69,000 compounds, about 8,600 (12%) showed an effect of 50% or more. The list comes from a sample in which strong results are over-represented; it also holds similar structures and randomly drawn compounds.

This assay deals with Plasmodium berghei. Put plainly: Screen against P. berghei liver stage (PbLuc), transformed with Luciferase, at 10uM. The settings on record: tested at 10 uM. The format is functional, HepG2.
For the compound `CC(O)(CNc1ccc(Cl)c(C#N)n1)c1ccsc1` (stereo not drawn), the INHIBITION is listed as -20.3%.
The result for `Cc1cc2n(n1)CC(CNCc1ccc(-n3ccnc3C)nc1)CN2` (stereo not drawn) reads -13.575%.
The result for `Cc1nc(-c2ccsc2)ccc1C(=O)NC(C)CN1CCOCC1` (stereo not drawn) reads -4.43%; that for `CCn1cnnc1C1CCN(C(=O)COc2ccc(Cl)cc2)CC1`, -37.7%; that for `O=C(NCC1CC1)c1cc2c(s1)CCN2C(=O)c1ccc(F)cc1`, 4.57%.
With `CC(C(N)=O)N1CCN(c2ncc(Br)cn2)CC1` (stereo not drawn), the INHIBITION worked out at 21.8%.
Consider `CSCC[C@@H](CO)NC(=O)c1ccc2nc(NS(C)(=O)=O)sc2c1`, for which the INHIBITION is given as 46.7%.
Then `CC(C)Nc1ccc2c(c1)C1(CCOCC1)C(=O)N2c1ccsc1`, with 52.3%; and `CNC(=O)NCC1CCC2(CCN(C(=O)c3cccnc3)CC2)CO1` (stereo not drawn), with 41.2%; and `CC(C)CN(C)c1ccc(C(=O)N2CCCC2c2cnn(C)c2)cn1` (stereo not drawn), with 52.1%.
The result for `CN1CC2(CCN(C(=O)c3ccc4c(=O)n(C)cnc4c3)CC2)CC1=O` reads 32.5%; that for `CCc1cc(OC)c(OC)cc1C(=O)Nc1cccnc1`, 22.6%; that for `COC[C@@H]1CCC[C@@]12CN(Cc1ccc(C)s1)CCO2`, 14.1%.
Then `O=C(NCc1ccco1)c1nn(C2CCS(=O)(=O)C2)c2c1CCCC2` (stereo not drawn), with -18.2%; and `Cc1ccc(F)c2c1CCCN2C(=O)c1cn(CC(=O)N(C)C)nn1`, with 29.1%; and `O=C1CC2(CCCCN2C(=O)Cc2ccccc2)CN1c1cccnc1` (stereo not drawn), with 70.1%.
In the case of `CC1(C)[C@H](Cc2cc(CO)on2)C[C@@H]1NCc1ccc(CO)o1`, the INHIBITION is given as 58.5%.
Then `Cc1csc(N2CCC(NCC3(O)CCc4ccccc43)CC2)n1` (stereo not drawn), with 42.6%; and `N#Cc1ccc(NCC(O)c2ccco2)c(C(F)(F)F)c1` (stereo not drawn), with 25.7%.
The result for `O=C(c1cnccn1)N1C[C@@H]2OCC(=O)N(CC3CCCCC3)[C@@H]2C1` reads 26.4%.
With `COCc1cc(N(C)Cc2cnccn2)nc(C(C)(C)C)n1`, the INHIBITION worked out at 62%.
For the compound `CS(=O)(=O)NC[C@]1(O)CCN(C(=O)Cc2cccs2)C[C@H]1O`, the INHIBITION came to -8.12%.
The result for `COCC(=O)NCC1Cn2nnc(-c3ccncc3)c2CO1` (stereo not drawn) reads -4.02%; that for `CNc1cc(C(=O)N2CCC3(CC2)Nc2ccccc2NC3=O)ccn1`, 57.6%.
The result for `O=S(=O)(NCc1cn2ccccc2n1)N1CCOCC1` reads -38.6%; that for `N#Cc1c(N)nc2c(c1C1CCOC1)CCc1cc(O)ccc1-2` (stereo not drawn), -3.12%; that for `CC(=O)Nc1ccc(Oc2cccc(CN3CCCC3)c2)cc1`, 27.9%.
As for `CCSCCNc1nc(-c2ccccn2)nc2c1c(C)nn2C`, the INHIBITION came to 51.3%.
The result for `COc1ccc2nnc(CCC(=O)Nc3nc(C)c(C)s3)n2n1` reads 24.2%; that for `O=C(N1CCCC1)N1CCC2(CC1)COCCN(Cc1cccnc1)C2`, 41.6%.
Then `Cc1cc(C(=O)N2CCC(CCC(=O)NCCN(C)C)CC2)ccc1O`, with -21.9%; and `O=C(CC1CCCC1)NCCn1ccc(-c2ccncc2)n1`, with 36.3%; and `Cc1nc(NC(=O)C2CCCN(C(N)=O)C2)sc1-c1ccccc1` (stereo not drawn), with 34.1%.
Then `O=C(c1ccco1)N1CCN2C[C@H](OCc3cccnc3)C[C@H]2C1`, with 12.4%; and `O=C1CCC(=O)N1Cc1ccc(C(=O)N2CCCC2c2cccs2)cc1` (stereo not drawn), with -21.9%; and `CC(C)(C)c1nc(CN(Cc2ccccc2F)C2CCCCC2)no1`, with 35.3%.
In the case of `CCCc1nc(C)cc(N2CCNC(C(=O)Nc3ccc(C)nc3)C2)n1` (stereo not drawn), the INHIBITION worked out at 46.1%.
Then `CN1CC(=O)N(c2cccc(F)c2)CC12CCN(CC1CC1)C2` (stereo not drawn), with 19.5%; and `OC(COCc1ccccc1Cl)CN1CCC(c2ccn[nH]2)CC1` (stereo not drawn), with 48.2%; and `Cc1csc(C2(NCCC(=O)N3CCOCC3)CCCC2)n1`, with 20.9%.
The result for `Cc1noc(C)c1CN1CCn2nc(CCC(=O)N3CCCC3)cc2C1` reads 19.3%; that for `COCC1CN(S(=O)(=O)Cc2ccc(C)cc2)Cc2c1cnn2C` (stereo not drawn), -0.554%; that for `CN1C(=O)CCC12CCC(NCc1ccsc1)CC2` (stereo not drawn), 8.74%.
Then `Cc1ccc(C(NC(=O)Cn2cc(C3CC3)nn2)C2CC2)cc1` (stereo not drawn), with 8.08%; and `CS(=O)(=O)NCC1CCCN(C(=O)c2ccc(F)c(F)c2)C1` (stereo not drawn), with 53%.
As for `N#CC1(NC(=O)c2c(F)ccc(OC(F)F)c2F)CCOCC1`, the INHIBITION was found to be -11.7%.
Then `CCS(=O)(=O)N1CCc2ccc(NC(=O)NC3CCCCC3)cc21`, with 8.41%; and `Cn1ccnc1C(=O)N1CCC2(CCN2Cc2ccc(F)cc2)C1` (stereo not drawn), with 25.8%; and `Clc1ccc(CN2CCCCC2Cn2cncn2)c2ncccc12` (stereo not drawn), with 40.65%.
Then `CCN(C)S(=O)(=O)c1ccc(Cl)cc1C#N`, with 33.2%; and `Cc1ccc(N2CCO[C@H]3CN(Cc4ccncc4)C[C@H]32)nn1`, with 22.7%; and `N[C@H]1CCCN(C(=O)c2cnc(COc3ccccc3)nc2O)C1`, with -58%.
The result for `O=C(NS(=O)(=O)Cc1ccon1)c1ccsc1` reads 73.6%.
